SARS PLP yeast – inhibitors of SARS-CoV papain-like protease in yeast; S. cerevisiae expressing SARS-CoV PLpro, growth rescue; Potency, µM (series often up to 32.9 µM), for the others: at the top dose activity, positive = growth rescue, hits mostly activators; 330,000 tested, 0.19% active; AID 485353; calls by dose curve; also: potency is read from the fitted curve at half-maximal effect; 0% is about no effect; nearly all actives have a fitted effect of over 55% in size
HCMV antiviral – inhibitors of human cytomegalovirus; 410,000 tested, 4.5% active; HFF cells, HCMV-luciferase reporter, 72 h; active compounds read low; activity change, negative = inhibition, % at 57.5 µM; in the data active = activity change below about -60%; inconclusive = no clear call, values can overlap the other calls; inactive = above about -39%; also: % is scaled to controls: 0 for no effect and ±100 for the full control effect
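HFF cells seeded 16 h at 37C, treated with compounds, infected with luciferase-reporter HCMV at MOI 1 PFU/cell; luciferase read at 72 h post infection, normalized to buffer-only and Salinomycin controls.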
LASV entry inh – blocks Lassa virus binding to or entry into cells. Lassa virus pseudotype entry inhibition, cell reporter. Potency, µM (doses to about 37.9 µM), for the others: at the top dose activity change, negative = inhibition, usual class: inhibitors. 300,000 tested, 1.2% active; calls by dose curve; tested in HEK293 cells; also: potency is read from the fitted curve at half-maximal effect; % is scaled to controls: 0 for no effect and ±100 for the full control effect; nearly all actives have a fitted effect of over 50% in size
MARV entry inh – inhibitors of Marburg virus binding or cell entry; Marburg virus pseudotyped entry inhibition, cell reporter; Potency, µM (series often up to 37.8 µM), without a hit: top-dose activity change, negative = inhibition, most hits filed as inhibitors; 300,000 tested, 1.8% active; calls by dose curve; tested in HEK293 cells; also: potency is read from the fitted curve at half-maximal effect; % is scaled to controls: 0 for no effect and ±100 for the full control effect
HCV inh – blocks hepatitis C virus. Huh7.5.1 HCVcc-Cre infection, luciferase reporter, 44 h. Potency, µM (top dose mostly 41.8 µM), for the others: top-dose activity change, negative = inhibition, most hits filed as inhibitors. 340,000 tested, 3.4% active. AID 651820; active = well fitted inhibition curve with a large enough effect; inconclusive = small, poorly fitted or top-dose-only effect, or another doubt; inactive = no such curve, though single readings can be large or run the other way; also: potency is read from the fitted curve at half-maximal effect; % is scaled to controls: 0 for no effect and ±100 for the full control effect
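Compounds are dispensed onto cells plated 4 h earlier at 1,000 per well, with HCVcc-Cre virus (about 0.5 moi) added next. Following 44 h of culture, luminescent signal is measured for 15 sec after 15 min with substrate at room temperature.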
FMDV inh – foot and mouth disease virus antiviral activity; FMDV antiviral cell-based qHTS; Potency, µM (doses to about 57.9 µM), for the others: at the top dose activity change, negative = inhibition, usual class: inhibitors; 410,000 tested, 1.2% active; AID 1159524; calls by dose curve; tested in HEK293T cells; also: read-out not given here; potency is read from the fitted curve at half-maximal effect; % is scaled to controls: 0 for no effect and ±100 for the full control effect; nearly all actives have a fitted effect of over 45% in size
Numbers without * were called inactive; ? = inconclusive; nt = not tested or not shown; [ ] = another dose, or the depositor's remark. Most compounds without a hit are left out; they make up all but 8% or so of the library.

SMILES	SARS PLP yeast	HCMV antiviral	LASV entry inh	MARV entry inh	HCV inh	FMDV inh
CC(C)COC(=O)N(C)C[C@H]1OCc2cnnn2CCCC(=O)N([C@@H](C)CO)C[C@H]1C	nt	-3.1	nt	nt	nt	?
CCCCOc1ccc(S(=O)(=O)Nc2cccnc2)cc1	-29.0%	-75.9*	-13.4%	?	10µM*	nt
C=CCn1c(SCC(=O)Nc2sccc2C(N)=O)nc2ccccc2c1=O	-1.8%	-37.5	?	?	11.2µM*	?
COc1cc(NC(=O)c2ccc(Br)o2)ccc1NC(=O)c1ccccc1Cl	-22.5%	nt	?	-9.7%	10µM*	0.0%
CCOc1ccc(NC(=O)c2cnccn2)cc1	8.8%	85.8	?	?	0.3%	-27.3%
O=[N+]([O-])c1cc(-c2nnc(Nc3ccccc3)c3ccccc23)ccc1N1CCOCC1	18.3%	-73.8*	nt	-2.7%	12.6µM*	-15.0%
C=CCn1c(SCc2csc(C)n2)nc2sc3c(c2c1=O)CCCCC3	-11.7%	6.3	?	-19.7%	-21.2%	-28.8%
COc1cccc(C(C(=O)NC(C)(C)C)N(Cc2ccc(C)cc2)C(=O)CCC(=O)Nc2cc(C)on2)c1OC (stereo unspecified)	-1.8%	-16.0	?	?	11.2µM*	?
CC(C(=O)O)N1C(=O)c2ccccc2C1=O (stereo unspecified)	-7.3%	-99.0*	-0.2%	1.0%	6.4%	-9.8%
O=C(CSc1nnc(-c2ccc(F)cc2)o1)N1CCCc2ccccc21	nt	-14.3	-0.5%[46.1 µM]	-1.4%[46.1 µM]	nt	1.9%
Nc1ccn([C@@H]2O[C@H](C(=O)N3CCSC3)[C@@H](O)[C@H]2O)c(=O)n1	nt	-10.0	nt	nt	nt	-11.7%
CCc1ccc(-n2nc3cc(C)c(NC(=O)c4ccccc4C)cc3n2)cc1	nt	11.7	25.9%[46.1 µM]	?	nt	?
COc1cccc(/C=N/Nc2ncnc3c2ncn3Cc2ccccc2)c1O	?	-98.0*	7.31µM*	?	?	-21.4%
CN1C2CCC1CC(OC(=O)C(O)c1ccccc1)C2 (stereo unspecified)	nt	nt	-11.5%	27.5%	nt	-9.2%
CCn1c(SC2CCOC2=O)nnc1-c1ccc(Cl)cc1 (stereo unspecified)	0.0%	-28.8	nt	nt	1.5%	6.1%
O=C(N/N=C\c1cc(Br)ccc1O)c1ccc(S(=O)(=O)N2CCCCC2)cc1	?	-100.0*	?	?	3.55µM*	-1.6%
O=C(OCCOc1ccc(Cl)cc1)c1cc(S(=O)(=O)N2CCCCC2)ccc1N1CCOCC1	nt	?	nt	nt	3.55µM*	?
COC(=O)C1CCN(Cc2ccc3c(c2)CN(C(=O)c2sc(C)nc2C)CCO3)CC1	nt	nt	nt	nt	nt	-7.6%
COc1ccc(-c2csc(NC(=O)c3c(OC)cccc3OC)n2)cc1	11.7%	-15.6	-1.5%	-19.7%	?	0.2%
CCOC(=O)c1ccccc1NS(=O)(=O)c1c(-c2ccc(C)cc2)csc1C(=O)OC	nt	-65.2*	-29.1%[46.1 µM]	nt	nt	0.0%
Cc1nn(-c2ccccc2)nc1C(=O)Nc1cccc(C(=O)NC2CC2)c1	nt	-4.3	nt	nt	nt	31.6µM*
C=CCn1c(SCC(=O)Nc2sccc2C(N)=O)nc2sc(CC)cc2c1=O	1.7%	-77.9*	?	12.6µM*	11.2µM*	25.1µM*
CC1CCCCN1C(=O)CSc1nnc(-c2cccnc2)o1 (stereo unspecified)	-8.3%	-13.5	6.3%[46.1 µM]	?	-1.8%	12.0%
Oc1ccc(C=NNC(=S)Nc2ccccc2)nc1	nt	-96.7*	nt	nt	nt	42.9%
COCc1cc(=O)[nH]c(Nc2nc3ccc(C)cc3o2)n1	-5.5%	-102.2*	?	?	?	?
CSc1nc(NC2CCCC2)c([N+](=O)[O-])c(NC2CCCC2)n1	nt	nt	nt	nt	nt	-17.0%
COc1ccc(C(=O)NCCC2=CCCCC2)cc1	-8.0%	-4.0	?	7.31µM*	5.9%	12.6µM*
Cc1ccc2nc(N/N=C\c3ccc([N+](=O)[O-])o3)nc(-c3ccccc3)c2c1	-11.3%	?	?	10µM*	?	-29.3%
O=C(CCc1ccccc1)Nc1cc2c3c(c1)CCC(=O)N3CCC2	0.7%	-99.0*	-12.7%	-2.5%	?	-5.5%

Compound activity from PubChem.
